Reference: PubChem BioAssay (EPA / NIEHS)
Activity calls are given as the source filed them. The calls were made as follows: active = hit-call score of the fitted dose curve at least 0.9, where 1 is the maximum; inactive = score below 0.9.

Columns and labels:
[1] = APR_HepG2_P-H2AX_72hr: Apredica 72-hour HepG2 Assay for H2AX Phosphorylation (AID 2282916); conditions: imaging, actives raise or lower the signal;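 also: phospho-histone H2A.x immunostain intensity per cell marking DNA damage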
How it was run: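 Readout: phospho-H2A.x immunofluorescence (FITC secondary) plus Hoechst nuclear stain, high-content imaging at 20x, six fields/well. HepG2, 72 hr compound exposure, 0.39–200 uM, final DMSO 0.5% v/v. Gain or loss fitted relative to DMSO baseline.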

[2] = APR_HepG2_MitoMembPot_72hr: Apredica 72-hour HepG2 Assay for Mitochondrial Membrane Potential (AID 2282917); conditions: imaging, actives raise or lower the signal
How it was run: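 HepG2 cells dosed 72 hr with compound at 0.39–200 uM in duplicate, 0.5% v/v DMSO final. Mitochondria stained with 250 nM MitoTracker Red CMXRos for 30 min before formaldehyde fixation, imaged by high-content fluorescence; bidirectional fit versus DMSO.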

[3] = APR_HepG2_MitoticArrest_72hr: Apredica 72-hour HepG2 Assay for Mitotic Arrest (AID 2282918); conditions: high-content imaging, actives raise or lower the signal
How it was run: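 HepG2 cells treated 72 h at 0.39–200 uM, 0.5% DMSO final; formaldehyde-fixed, stained with Hoechst 33342 and phospho-histone H3 antibody, imaged by high-content fluorescence; bidirectional fit versus DMSO.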

[4] = APR_HepG2_MicrotubuleCSK_72hr: Apredica 72-hour HepG2 Assay for Microtubule CSK Stabilty (AID 2282919); conditions: HepG2 microtubule cytoskeleton, high-content imaging, actives raise or lower the signal
How it was run: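 HepG2, 72 hr cmpd exposure, 0.39–200 uM (10 pts, duplicate), 0.5% DMSO. 3.7% formaldehyde fix, 0.5% Triton perm, anti-alpha-tubulin/Cy5 plus Hoechst. HCS fluorescence intensity; bidirectional fit vs DMSO baseline; taxol as positive control.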

[5] = APR_HepG2_P-H2AX_24hr: Apredica 24-hour HepG2 Assay for H2AX Phosphorylation (AID 2282920); conditions: high-content imaging, actives raise or lower the signal
How it was run: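 HepG2 cells dosed 24 h at 0.39–200 uM (10 points, duplicate, 0.5% DMSO final). Formaldehyde-fixed and permeabilized, then immunostained for phospho-H2A.x with Hoechst. Fluorescence quantified by high-content imaging, fitted bidirectionally versus DMSO.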

[6] = APR_HepG2_StressKinase_72hr: Apredica 72-hour HepG2 Assay for Stress Kinase (AID 2282921); conditions: HepG2 stress kinase (phospho-c-Jun) imaging, actives raise or lower the signal
How it was run: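 Phospho-c-Jun immunofluorescence measured by high-content imaging at 20x, six fields per well; bidirectional curve fitting against DMSO as baseline. Dosing: 0.39–200 uM, 72 h, 0.5% DMSO final.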

[7] = APR_HepG2_StressKinase_24hr: Apredica 24-hour HepG2 Assay for Stress Kinase (AID 2282922); conditions: HepG2 stress kinase (phospho-c-Jun) imaging, actives raise or lower the signal
How it was run: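 Read-out: phospho-c-Jun immunofluorescence (Cy3 secondary) quantified by high-content imaging at 20x, nuclei defined by Hoechst 33342. Human HepG2 liver cells dosed 24 hr, 0.39–200 uM, DMSO 0.5% v/v; gain or loss of signal fitted relative to DMSO.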

[8] = APR_HepG2_p53Act_72hr: Apredica 72-hour HepG2 Assay for p53 Activation (AID 2282923); conditions: high-content imaging, actives raise or lower the signal;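 also: average cellular p53 protein immunofluorescence intensity in HepG2 cells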
How it was run: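 Readout: p53 immunofluorescence quantified by automated high-content imaging at 20x, six fields per well, nuclei located via Hoechst. Dosing ran 72 hr over ten concentrations from 0.39 to 200 uM; bidirectional curve fitting against DMSO baseline.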

[9] = APR_HepG2_MitoMass_72hr: Apredica 72-hour HepG2 Assay for Mitochondrial Mass (AID 2282924); conditions: high-content imaging, actives raise or lower the signal;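 also: MitoTracker Red CMXRos stain intensity per cell imaged as mitochondrial mass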
How it was run: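 Read-out: MitoTracker Red fluorescence intensity from automated imaging (20x, six fields per well) in human HepG2 liver cells. Dosing ran 72 hr, 0.39–200 uM, 0.5% DMSO; bidirectional curve fitting versus DMSO baseline.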

[10] = APR_HepG2_NuclearSize_72hr: Apredica 72-hour HepG2 Assay for Nuclear Size (AID 2282925); conditions: high-content imaging, actives raise or lower the signal
How it was run: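 Read-out: nuclear diameter from Hoechst 33342 images (ArrayScan, 20x, six fields/well), via cell-cycle image analysis. HepG2 were dosed 0.39–200 uM for 72 hr in 0.5% DMSO. Bidirectional fit relative to DMSO.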

[11] = ATG_CRE_CIS: Attagene CIS-FACTORIAL HepG2 Assay for human cAMP Responsive Element (CRE) binding protein 3 (AID 2282926); conditions: HepG2 CRE cis-reporter, Attagene multiplexed mRNA; actives raise or lower the signal
How it was run: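 Induced reporter mRNA from a CRE cis element, measured in HepG2 among many multiplexed units at 24 h. Detection used RT-PCR plus capillary electrophoresis of fluorescent fragments; DMSO served as negative control.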

[12] = target: CCAAT/enhancer-binding protein beta (Homo sapiens) (UniProt P17676); test: ATG_C_EBP_CIS: Attagene CIS-FACTORIAL HepG2 Assay for human CCAAT/Enhancer Binding Protein (C/EBP) beta (AID 2282927); conditions: HepG2 Attagene cis-factorial transcription factor reporter; actives raise or lower the signal
How it was run: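 HepG2, transient MRTU transfection, 24 h treatment. RT-PCR plus CE fluorescence; DMSO negative control, bidirectional fit.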

[13] = ATG_CMV_CIS: Attagene CIS-FACTORIAL HepG2 Assay for human CMV (Internal Marker) (AID 2282928); conditions: HepG2 CMV promoter reporter, transcription factor profiling; actives raise or lower the signal;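 also: endpoint acts as a background internal control marker rather than a target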
How it was run: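 Bidirectional fits against DMSO are applied to reporter mRNA, read by RT-PCR with capillary electrophoresis, from HepG2 cells exposed 24 h. The endpoint serves as an internal CMV background marker within the cis-factorial reporter panel.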

[14] = ATG_DR4_LXR_CIS: Attagene CIS-FACTORIAL HepG2 Assay for human Liver X Receptor (LXR), DR4 submotif (AID 2282929); conditions: HepG2 Attagene DR4 cis-reporter, mRNA transcription; actives raise or lower the signal
How it was run: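 Cells were transfected with multiple reporter transcription units, exposed to chemicals for 24 hours, then lysed for RNA. Reporter mRNA induction was measured by RT-PCR with capillary electrophoresis detection and fitted in both directions relative to DMSO.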

[15] = target: Aryl hydrocarbon receptor (Homo sapiens) (UniProt P35869); test: ATG_Ahr_CIS: Attagene CIS-FACTORIAL HepG2 Assay for human Aryl Hydrocarbon Receptor (Ahr) (AID 2282930); conditions: HepG2 AhR cis-factorial reporter transcription; actives raise or lower the signal
How it was run: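 Endogenous factor activity is tracked through cis-promoter reporter units transfected into HepG2 cells. Transcript levels at 24 h are read by fluorescent RT-PCR and capillary electrophoresis, with activity in either direction scored relative to DMSO.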

[16] = ATG_AP_1_CIS: Attagene CIS-FACTORIAL HepG2 Assay for human Activator Protein 1 (AP-1) (AID 2282931); conditions: HepG2 Attagene cis-factorial AP-1 reporter mRNA; actives raise or lower the signal
How it was run: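 Endogenous transcription-factor activity in human HepG2 liver cells is read through a cis-promoter reporter transcript, sampled 24 h after dosing. Detection uses RT-PCR with capillary electrophoresis; values come from bidirectional fitting relative to DMSO.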

[17] = ATG_AP_2_CIS: Attagene CIS-FACTORIAL HepG2 Assay for human Activator Protein 2 (AP-2) (AID 2282932); conditions: HepG2 AP-2 cis-reporter, Attagene transcription factor profiling; actives raise or lower the signal
How it was run: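 Read-out: fluorescent reporter mRNA via RT-PCR and capillary electrophoresis, 24 h post-dose in transiently transfected HepG2. Endogenous factors drive cis-promoter reporters; gain or loss of signal fitted bidirectionally against DMSO.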

[18] = ATG_BRE_CIS: Attagene CIS-FACTORIAL HepG2 Assay for human Bone Morphogenetic Protein (BMP) Response Element (BRE) (AID 2282933); conditions: HepG2 BMP response element reporter, Attagene transcription factor profiling; actives raise or lower the signal
How it was run: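 Endogenous transcription factor activity at a BMP response element was monitored in transfected HepG2 cells 24 h after dosing. Fluorescent RT-PCR products were resolved by capillary electrophoresis, and activity was fitted in both directions versus DMSO.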

[19] = target: Retinoic acid receptor alpha (Homo sapiens) (UniProt P10276); test: ATG_DR5_RAR_CIS: Attagene CIS-FACTORIAL HepG2 Assay for human Retinoic Acid Receptor Alpha (RARE), DR5 submotif (AID 2282934); conditions: HepG2 Attagene cis-factorial RARE DR5 reporter, mRNA; actives raise or lower the signal;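 as to AC50: reporter responds to endogenous RAR alpha beta and gamma in HepG2 not RARA alone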
How it was run: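 After 24 h of chemical exposure, transiently transfected HepG2 cells were lysed for total RNA; the DR5-regulated reporter transcript was quantified via RT-PCR and capillary electrophoresis, with activity fitted bidirectionally against DMSO.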

[20] = target: Transcription factor E2F1 (Homo sapiens) (UniProt Q01094); test: ATG_E2F_CIS: Attagene CIS-FACTORIAL HepG2 Assay for human E2F Transcription Factor 1 (AID 2282935); conditions: HepG2 Attagene cis-reporter, E2F reporter RNA transcripts; actives raise or lower the signal
How it was run: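 Transient MRTU transfection of HepG2; 24 h compound exposure; RNA → oligo(dT) RT → PCR → FAM label → HpaI cut → CE fluorescence. Gain/loss of signal fit against DMSO.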

Measured: AC50

Sequence of Retinoic acid receptor alpha (Homo sapiens) (P10276 whole entry, looked up): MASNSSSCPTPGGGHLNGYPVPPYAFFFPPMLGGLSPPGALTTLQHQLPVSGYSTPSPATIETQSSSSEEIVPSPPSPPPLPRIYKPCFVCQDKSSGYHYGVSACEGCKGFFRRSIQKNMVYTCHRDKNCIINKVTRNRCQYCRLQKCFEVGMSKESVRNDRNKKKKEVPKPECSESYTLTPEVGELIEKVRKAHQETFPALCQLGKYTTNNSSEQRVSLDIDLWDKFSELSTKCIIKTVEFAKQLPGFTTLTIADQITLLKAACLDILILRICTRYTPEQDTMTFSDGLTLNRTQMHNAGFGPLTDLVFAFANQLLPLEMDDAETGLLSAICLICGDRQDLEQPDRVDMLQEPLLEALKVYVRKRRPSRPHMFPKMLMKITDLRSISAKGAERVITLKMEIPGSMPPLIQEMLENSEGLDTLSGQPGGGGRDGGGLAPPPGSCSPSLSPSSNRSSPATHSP
Sequence of Transcription factor E2F1 (Homo sapiens) (Q01094 whole entry, looked up): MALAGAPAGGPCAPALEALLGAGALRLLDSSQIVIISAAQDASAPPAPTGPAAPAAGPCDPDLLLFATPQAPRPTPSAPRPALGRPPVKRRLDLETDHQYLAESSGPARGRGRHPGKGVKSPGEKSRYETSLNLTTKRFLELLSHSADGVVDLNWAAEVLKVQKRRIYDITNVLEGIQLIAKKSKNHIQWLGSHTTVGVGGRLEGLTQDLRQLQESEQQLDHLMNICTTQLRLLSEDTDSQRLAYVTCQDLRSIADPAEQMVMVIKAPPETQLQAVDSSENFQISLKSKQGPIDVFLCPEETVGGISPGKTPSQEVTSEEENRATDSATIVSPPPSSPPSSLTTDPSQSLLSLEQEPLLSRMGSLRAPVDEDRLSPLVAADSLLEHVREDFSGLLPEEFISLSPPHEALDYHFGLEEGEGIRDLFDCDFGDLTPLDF
Sequence of CCAAT/enhancer-binding protein beta (Homo sapiens) (P17676 whole entry, looked up): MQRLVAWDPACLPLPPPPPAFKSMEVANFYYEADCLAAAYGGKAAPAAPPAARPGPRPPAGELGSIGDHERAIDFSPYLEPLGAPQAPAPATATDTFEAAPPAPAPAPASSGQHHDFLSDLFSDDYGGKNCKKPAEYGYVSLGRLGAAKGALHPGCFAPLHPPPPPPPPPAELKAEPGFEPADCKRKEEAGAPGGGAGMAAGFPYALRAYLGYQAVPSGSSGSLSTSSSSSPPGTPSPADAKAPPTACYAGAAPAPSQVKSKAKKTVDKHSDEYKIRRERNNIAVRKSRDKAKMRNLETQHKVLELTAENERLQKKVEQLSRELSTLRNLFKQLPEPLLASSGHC
Sequence of Aryl hydrocarbon receptor (Homo sapiens) (P35869 whole entry, looked up): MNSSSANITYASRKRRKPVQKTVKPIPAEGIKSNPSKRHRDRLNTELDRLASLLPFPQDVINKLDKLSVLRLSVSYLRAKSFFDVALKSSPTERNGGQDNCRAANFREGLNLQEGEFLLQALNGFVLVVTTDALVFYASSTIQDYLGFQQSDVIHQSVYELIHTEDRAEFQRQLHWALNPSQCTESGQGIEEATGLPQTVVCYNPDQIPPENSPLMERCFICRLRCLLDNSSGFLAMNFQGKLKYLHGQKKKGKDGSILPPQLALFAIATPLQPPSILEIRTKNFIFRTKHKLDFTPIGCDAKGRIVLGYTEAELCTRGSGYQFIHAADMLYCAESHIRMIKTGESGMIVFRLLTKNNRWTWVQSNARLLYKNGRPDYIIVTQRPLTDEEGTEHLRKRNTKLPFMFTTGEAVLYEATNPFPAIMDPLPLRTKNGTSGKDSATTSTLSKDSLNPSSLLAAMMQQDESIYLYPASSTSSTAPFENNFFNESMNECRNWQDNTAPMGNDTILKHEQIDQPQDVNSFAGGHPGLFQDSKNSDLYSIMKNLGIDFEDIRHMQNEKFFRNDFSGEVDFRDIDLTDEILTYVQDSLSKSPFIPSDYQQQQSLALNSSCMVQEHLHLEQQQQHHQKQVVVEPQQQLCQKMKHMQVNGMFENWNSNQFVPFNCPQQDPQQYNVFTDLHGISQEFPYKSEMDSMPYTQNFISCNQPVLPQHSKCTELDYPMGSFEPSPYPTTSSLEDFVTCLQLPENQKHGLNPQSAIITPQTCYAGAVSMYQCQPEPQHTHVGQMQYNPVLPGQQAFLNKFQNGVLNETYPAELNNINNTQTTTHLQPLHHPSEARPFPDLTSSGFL

CCOP(=S)(OCC)Oc1ccc([N+](=O)[O-])cc1
active: [12] 13.5 µM | [15] 30.9 µM | [16] 82.6 µM
inactive: all other assays above

C#CC(C)(C)NC(=O)c1cc(Cl)cc(Cl)c1
active: [11] 29 µM | [12] 20.5 µM | [13] 39.3 µM | [18] 22.5 µM
inactive: all other assays above

CC(COc1ccc(Oc2ccccc2)cc1)Oc1ccccn1 (stereo not given)
active: [4] 82.3 µM | [12] 13.4 µM | [16] 19.1 µM
inactive: all other assays above

CCOP(=S)(Oc1cnc(C(C)(C)C)nc1)OC(C)C (stereo not given)
active: [4] 66.5 µM | [12] 2.22 µM | [13] 50 µM | [14] 12.9 µM | [16] 62.2 µM | [18] 50 µM | [19] 12 µM
inactive: all other assays above

CCOP(=S)(OCC)SCCSCC
inactive: all assays above

CCOC(=O)CC(SP(=O)(OC)OC)C(=O)OCC (stereo not given)
inactive: all assays above

CN(C)NC(=O)CCC(=O)O
inactive: all assays above

COP(=O)(OC)C(O)C(Cl)(Cl)Cl (stereo not given)
active: [5] 100 µM | [8] 113 µM | [11] 32 µM | [12] 50 µM | [13] 22.1 µM | [16] 35.2 µM | [18] 30.1 µM
inactive: all other assays above

CCCSP(=O)(OCC)Oc1ccc(Br)cc1Cl (stereo not given)
active: [4] 113 µM | [11] 2.33 µM | [12] 1.81 µM | [13] 3.92 µM
inactive: all other assays above

CNC(=O)ON=C(SC)C(=O)N(C)C
active: [9] 87.8 µM | [11] 17.4 µM | [16] 50 µM
inactive: all other assays above

CCCOc1nn(C(=O)NS(=O)(=O)c2ccccc2C(=O)OC)c(=O)n1C
inactive: all assays above

CCc1cccc(C)c1N(C(=O)CCl)C(C)COC (stereo not given)
active: [1] 87.6 µM | [3] 82.6 µM | [4] 62.4 µM | [14] 32.1 µM | [16] 9.57 µM
inactive: all other assays above

S=C1NCCN1
inactive: all assays above
